Our source for the Percent Effect values is ChEMBL document CHEMBL3988442, “University of Dundee, Small-Polar-MMV Screening Library” (2021).

Parameters in all cases: scale not given: direction of the effect not stated beside the values
The target of test [1] is Protein translocase subunit SecA (Escherichia coli (strain K12)) (UniProt P10408). Briefly: Assay to Identify E. coli SecA ATPase Inhibitors. It counts as functional. The settings on record: 30 µM.
Test [2] addresses T1, Ubiquitin-activating enzyme e1, putative (Leishmania donovani (strain BPK282A1)) (UniProt E9BSI1).
T1 sequence (whole entry): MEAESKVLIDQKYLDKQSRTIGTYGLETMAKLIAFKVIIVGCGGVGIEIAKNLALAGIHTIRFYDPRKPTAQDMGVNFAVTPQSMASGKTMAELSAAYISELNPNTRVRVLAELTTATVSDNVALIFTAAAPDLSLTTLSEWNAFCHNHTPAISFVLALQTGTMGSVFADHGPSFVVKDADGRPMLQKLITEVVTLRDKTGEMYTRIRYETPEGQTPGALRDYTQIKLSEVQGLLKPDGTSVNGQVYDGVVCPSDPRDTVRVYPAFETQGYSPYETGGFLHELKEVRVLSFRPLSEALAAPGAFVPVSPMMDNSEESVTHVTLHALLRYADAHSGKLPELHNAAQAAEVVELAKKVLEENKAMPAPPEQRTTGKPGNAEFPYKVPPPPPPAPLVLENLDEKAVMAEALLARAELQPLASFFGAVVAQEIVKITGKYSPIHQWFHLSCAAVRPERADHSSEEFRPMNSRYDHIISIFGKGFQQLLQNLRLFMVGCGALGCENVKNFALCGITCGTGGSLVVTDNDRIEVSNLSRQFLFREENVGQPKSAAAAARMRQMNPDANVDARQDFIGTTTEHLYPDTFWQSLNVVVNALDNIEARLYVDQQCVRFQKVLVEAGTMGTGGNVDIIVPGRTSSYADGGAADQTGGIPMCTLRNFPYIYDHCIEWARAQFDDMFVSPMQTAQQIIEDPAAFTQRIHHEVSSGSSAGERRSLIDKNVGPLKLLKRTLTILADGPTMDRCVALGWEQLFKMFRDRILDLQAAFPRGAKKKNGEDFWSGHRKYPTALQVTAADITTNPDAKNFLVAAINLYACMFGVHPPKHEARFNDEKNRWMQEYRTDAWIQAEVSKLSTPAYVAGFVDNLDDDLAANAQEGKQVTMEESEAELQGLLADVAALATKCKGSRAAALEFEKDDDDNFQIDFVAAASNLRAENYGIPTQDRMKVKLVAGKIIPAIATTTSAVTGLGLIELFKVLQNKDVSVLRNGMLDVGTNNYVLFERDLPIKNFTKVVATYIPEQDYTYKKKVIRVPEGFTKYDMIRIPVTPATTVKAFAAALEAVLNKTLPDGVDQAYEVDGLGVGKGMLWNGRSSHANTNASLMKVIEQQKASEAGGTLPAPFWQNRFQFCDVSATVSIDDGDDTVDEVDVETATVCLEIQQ
Briefly: Leishmania donovani Ubiquitin Activating Enzyme (LdE1). It counts as functional. To be noted: 30 µM.

The target in test [3] is AMP-activated protein kinase, AMPK (Homo sapiens) (UniProt P54646+O43741+P54619+Q9UGJ0+Q9Y478+Q13131+Q9UGI9). Briefly: AMP-dependent Kinase enzyme assay. An in vitro enzyme assay that detects ADP turnover that is directly proportional to AMPK activity. This uses naive AMPK that is activated during the assay with MK-8722. It counts as functional. To be noted: 30 µM.
The target in test [4] is Sialic acid-binding Ig-like lectin 9 (Homo sapiens) (UniProt Q9Y336). Briefly: Hs-Siglec9 ALPHAscreen SOP 20170721. The settings on record: 10 µM.
In the next test the test system is Trypanosoma cruzi. The test can be described thus: Trypanosoma cruzi phosphomannomutase and mannose-1-phosphate guanylyltransferase assay. The settings on record: 10 µM. The class given is functional.
The target of test [5] is T2, Arginase-2, mitochondrial (Homo sapiens) (UniProt P78540).
T2 sequence (whole entry): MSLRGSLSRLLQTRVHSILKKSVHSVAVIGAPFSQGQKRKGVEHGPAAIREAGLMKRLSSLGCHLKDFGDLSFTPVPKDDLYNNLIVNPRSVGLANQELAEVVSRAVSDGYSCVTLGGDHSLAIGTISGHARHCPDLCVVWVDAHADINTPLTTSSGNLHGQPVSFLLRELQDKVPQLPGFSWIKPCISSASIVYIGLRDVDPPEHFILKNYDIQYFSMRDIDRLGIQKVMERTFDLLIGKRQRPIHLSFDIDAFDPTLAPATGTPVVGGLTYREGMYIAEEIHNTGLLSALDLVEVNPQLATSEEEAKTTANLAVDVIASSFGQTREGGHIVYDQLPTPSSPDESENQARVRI
Briefly: in vitro enzyme assay to detect the production of urea directly proportional to the activity of Arginase II. Also: in the data most compounds retested in dose-response had high values. The class given is functional. To be noted: 33.3 µM.

In test [6] the target is T3, Proteasome subunit beta (Trypanosoma cruzi) (UniProt O96673).
T3 sequence (whole entry): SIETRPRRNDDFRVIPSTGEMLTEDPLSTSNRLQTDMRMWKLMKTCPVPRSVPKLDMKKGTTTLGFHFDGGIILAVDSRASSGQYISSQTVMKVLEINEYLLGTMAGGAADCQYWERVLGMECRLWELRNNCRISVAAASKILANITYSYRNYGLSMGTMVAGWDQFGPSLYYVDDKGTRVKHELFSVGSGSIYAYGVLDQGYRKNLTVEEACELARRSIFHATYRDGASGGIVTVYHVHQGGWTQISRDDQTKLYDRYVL
The test can be described thus: Trypanosoma cruzi proteasome chymotrypsin-like activity (TcProtChymo) assay. Also: in the data most compounds retested in dose-response had high values. It counts as functional. The settings on record: 9.37 µM.

The next test is filed under the species Homo sapiens. The test can be described thus: To identify inhibition of the IFN signalling (Jak-Stat) pathway via expression of an eGFP reporter gene under the control of an IFN-stimulated response element (ISRE) containing MxA promoter. The class given is functional. The settings on record: 30 µM.
Test [7] addresses T4, Tyrosyl-tRNA synthetase, putative (Trypanosoma cruzi (strain CL Brener)) (UniProt Q4DSP6).
T4 sequence (whole entry): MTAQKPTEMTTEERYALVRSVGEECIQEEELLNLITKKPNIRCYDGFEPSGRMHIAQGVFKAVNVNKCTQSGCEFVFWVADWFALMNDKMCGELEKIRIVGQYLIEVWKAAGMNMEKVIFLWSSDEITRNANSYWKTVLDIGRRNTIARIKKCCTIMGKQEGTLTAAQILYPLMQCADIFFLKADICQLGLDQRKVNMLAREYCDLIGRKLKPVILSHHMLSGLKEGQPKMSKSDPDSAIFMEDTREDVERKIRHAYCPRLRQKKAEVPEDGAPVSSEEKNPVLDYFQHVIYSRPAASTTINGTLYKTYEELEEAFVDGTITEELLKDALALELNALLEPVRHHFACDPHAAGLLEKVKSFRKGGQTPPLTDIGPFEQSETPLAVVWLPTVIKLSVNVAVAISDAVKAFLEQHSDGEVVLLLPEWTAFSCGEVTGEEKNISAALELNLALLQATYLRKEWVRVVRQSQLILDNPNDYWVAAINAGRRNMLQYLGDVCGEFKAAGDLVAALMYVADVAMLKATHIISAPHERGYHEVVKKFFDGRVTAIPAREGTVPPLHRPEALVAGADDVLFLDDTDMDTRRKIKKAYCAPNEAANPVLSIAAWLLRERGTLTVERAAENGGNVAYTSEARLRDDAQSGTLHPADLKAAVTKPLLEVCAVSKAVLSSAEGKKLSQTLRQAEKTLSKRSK
The test can be described thus: Trypanosoma cruzi tyrosyl tRNA synthetase (TcYRS) _High Tyrosine SOP. Also: in the data most compounds retested in dose-response had high values. It counts as functional. The settings on record: 30 µM.

The target of test [8] is T4, Tyrosyl-tRNA synthetase, putative (Trypanosoma cruzi (strain CL Brener)). The test can be described thus: Trypanosoma cruzi tyrosyl tRNA synthetase (TcYRS) SOP. The class given is functional. To be noted: 30 µM.
Test [9] deals with Chromo domain-containing protein 1 (Saccharomyces cerevisiae (strain ATCC 204508 / S288c) (Baker's yeast)) (UniProt P32657). Briefly: ScCHD-1 Enzyme Inhibition Assay. Also: in the data most compounds retested in dose-response had high values. It counts as functional. To be noted: 30 µM.

For some of these results: Potency and affinity values are given separately.

Chain of Sialic acid-binding Ig-like lectin 9 (Homo sapiens) (Q9Y336 whole entry): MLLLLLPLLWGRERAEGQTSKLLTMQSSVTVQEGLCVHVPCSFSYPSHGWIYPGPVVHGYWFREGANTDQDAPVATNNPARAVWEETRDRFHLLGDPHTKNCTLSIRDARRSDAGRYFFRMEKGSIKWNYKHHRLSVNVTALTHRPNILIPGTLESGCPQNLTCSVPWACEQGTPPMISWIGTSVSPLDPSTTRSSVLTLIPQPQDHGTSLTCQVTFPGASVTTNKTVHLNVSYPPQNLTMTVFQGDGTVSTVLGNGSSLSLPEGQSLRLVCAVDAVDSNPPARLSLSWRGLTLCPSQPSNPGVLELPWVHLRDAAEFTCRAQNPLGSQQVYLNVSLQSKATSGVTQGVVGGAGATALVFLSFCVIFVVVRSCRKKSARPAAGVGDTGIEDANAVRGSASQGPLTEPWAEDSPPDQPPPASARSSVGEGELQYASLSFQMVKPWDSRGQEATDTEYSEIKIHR
Chain of Chromo domain-containing protein 1 (Saccharomyces cerevisiae (strain ATCC 204508 / S288c) (Baker's yeast)) (P32657 whole entry, the tested form may be a part): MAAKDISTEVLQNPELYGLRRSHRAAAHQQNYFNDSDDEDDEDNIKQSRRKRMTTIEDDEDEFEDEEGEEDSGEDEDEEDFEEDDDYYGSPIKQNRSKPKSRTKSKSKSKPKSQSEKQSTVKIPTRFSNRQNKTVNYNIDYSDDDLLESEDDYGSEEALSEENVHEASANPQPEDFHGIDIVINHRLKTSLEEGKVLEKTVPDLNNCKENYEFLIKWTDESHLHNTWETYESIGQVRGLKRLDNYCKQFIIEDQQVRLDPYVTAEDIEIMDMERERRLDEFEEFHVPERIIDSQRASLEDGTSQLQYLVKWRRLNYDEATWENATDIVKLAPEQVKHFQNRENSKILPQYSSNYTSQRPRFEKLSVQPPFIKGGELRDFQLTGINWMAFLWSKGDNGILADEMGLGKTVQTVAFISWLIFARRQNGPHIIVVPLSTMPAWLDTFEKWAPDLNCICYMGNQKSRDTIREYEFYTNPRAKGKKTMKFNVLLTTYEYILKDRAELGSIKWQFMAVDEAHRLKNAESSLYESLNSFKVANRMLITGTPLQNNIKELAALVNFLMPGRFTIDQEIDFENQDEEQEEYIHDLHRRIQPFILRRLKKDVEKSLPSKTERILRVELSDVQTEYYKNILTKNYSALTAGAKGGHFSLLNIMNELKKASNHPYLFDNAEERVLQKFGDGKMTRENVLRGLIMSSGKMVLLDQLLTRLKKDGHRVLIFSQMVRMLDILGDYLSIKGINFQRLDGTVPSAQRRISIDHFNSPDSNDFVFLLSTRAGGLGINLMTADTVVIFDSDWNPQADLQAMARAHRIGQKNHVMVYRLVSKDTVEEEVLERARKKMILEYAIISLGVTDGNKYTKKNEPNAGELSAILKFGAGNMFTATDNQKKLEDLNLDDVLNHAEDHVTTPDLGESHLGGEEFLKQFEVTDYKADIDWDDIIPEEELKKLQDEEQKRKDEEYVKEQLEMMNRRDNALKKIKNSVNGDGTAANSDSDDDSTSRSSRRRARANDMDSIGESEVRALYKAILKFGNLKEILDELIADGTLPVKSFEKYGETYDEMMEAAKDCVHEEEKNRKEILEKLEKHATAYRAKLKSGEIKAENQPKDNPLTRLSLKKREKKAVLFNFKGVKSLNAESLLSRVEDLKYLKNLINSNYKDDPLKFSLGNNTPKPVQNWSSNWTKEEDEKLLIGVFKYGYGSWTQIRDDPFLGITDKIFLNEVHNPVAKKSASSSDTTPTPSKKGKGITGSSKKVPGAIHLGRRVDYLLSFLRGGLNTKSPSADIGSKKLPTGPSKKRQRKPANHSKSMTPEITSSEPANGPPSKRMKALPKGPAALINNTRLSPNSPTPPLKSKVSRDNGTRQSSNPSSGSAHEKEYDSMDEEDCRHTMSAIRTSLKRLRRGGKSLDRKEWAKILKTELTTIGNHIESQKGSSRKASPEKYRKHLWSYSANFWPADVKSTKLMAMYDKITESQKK
Chain of Protein translocase subunit SecA (Escherichia coli (strain K12)) (P10408 whole entry): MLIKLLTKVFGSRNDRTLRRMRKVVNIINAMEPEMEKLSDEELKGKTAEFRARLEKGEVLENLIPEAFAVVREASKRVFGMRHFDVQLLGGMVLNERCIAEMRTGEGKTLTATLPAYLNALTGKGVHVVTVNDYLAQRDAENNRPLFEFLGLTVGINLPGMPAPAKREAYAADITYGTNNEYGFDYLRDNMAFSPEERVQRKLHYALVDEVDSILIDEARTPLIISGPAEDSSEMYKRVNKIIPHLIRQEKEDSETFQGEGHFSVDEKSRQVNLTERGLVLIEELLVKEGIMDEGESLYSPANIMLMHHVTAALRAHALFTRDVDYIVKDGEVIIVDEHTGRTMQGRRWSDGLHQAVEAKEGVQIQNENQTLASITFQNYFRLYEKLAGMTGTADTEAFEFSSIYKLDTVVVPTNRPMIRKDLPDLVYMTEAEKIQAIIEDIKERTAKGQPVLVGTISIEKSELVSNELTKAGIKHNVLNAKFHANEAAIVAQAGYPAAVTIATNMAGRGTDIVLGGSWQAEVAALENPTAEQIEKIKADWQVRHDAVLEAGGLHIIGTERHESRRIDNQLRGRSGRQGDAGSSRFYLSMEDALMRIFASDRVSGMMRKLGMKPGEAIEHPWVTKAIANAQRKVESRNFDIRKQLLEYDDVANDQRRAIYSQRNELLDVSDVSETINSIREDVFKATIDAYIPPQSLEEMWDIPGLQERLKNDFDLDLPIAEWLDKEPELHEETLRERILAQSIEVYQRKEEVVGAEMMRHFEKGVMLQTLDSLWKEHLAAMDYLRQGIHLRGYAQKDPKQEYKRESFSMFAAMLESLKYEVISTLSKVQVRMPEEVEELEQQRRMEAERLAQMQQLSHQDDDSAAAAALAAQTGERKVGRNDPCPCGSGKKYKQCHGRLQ

With `Cc1nnc(N2CCC(CN(C)C(C)C)CC2)c(C#N)c1C`, the Percent Effect in test [1] is -4.73%; in test [2], 2.6%; in test [3], -19%; in test [4], -13.1%; in the test on Trypanosoma cruzi, 9.89%; in [5], -4%. Moreover, the Percent Effect in test [6] was 3.64%; in the test filed under Homo sapiens, 4.7%; in [7] it was 3.81%; in test [8], 11.8%; in test [9], -23.4%.
`CC(C)N(C)C(=O)C1=NOC2(CCN(C(=O)c3ccc(Cl)cc3)C2)C1` (stereo unspecified): the Percent Effect in [1] is -0.137%; in test [2], 5.48%; in [3], 1.89%; in test [4], 5.19%; in the test with Trypanosoma cruzi, -7.54%; in test [5], -1.6%. In addition, the Percent Effect in test [6] is 17.6%; in the test listed under Homo sapiens, 27.1%; in [7], 8.33%; in test [8] it was 8.64%; in [9], -3.93%.
Turning to `O=C(Nc1ccccc1)C1CN(CC2CC2)CC12CCOCC2` (stereo unspecified), the Percent Effect in test [1] is -1.55%; in test [2], 5.33%; in test [3], 7.28%; in test [4], -3.04%; in the test with Trypanosoma cruzi, -0.579%; in test [5] it was -8.42%. Besides, the Percent Effect in test [6] is 10.4%; in the test filed under Homo sapiens it was -0.536%; in test [7], -3.12%; in test [8], -10%; in [9] it was -4.82%.
Regarding `COCC(=O)NCc1cc(=O)n2c(n1)CN(CC1CCOC1)CCC2` (stereo unspecified), the Percent Effect in [1] is 0.158%; in test [2], 13.5%; in test [3] it was 2.63%; in test [4] it was -10.2%; with Trypanosoma cruzi it was 0.0978%; in test [5], -2.23%. Moreover, the Percent Effect in test [6] was 8.12%; in the test listed under Homo sapiens it was 8.83%; in [7], -1.08%; in test [8], 12.8%; in [9], -2.53%.
On to `O=C(NCCCN1CCCC1=O)Nc1ccc(Br)cc1Cl`, for which the Percent Effect in test [1] is -4.26%; in test [2], -4%; in test [3] it was 3.31%; in test [4], 6.15%; in the test with Trypanosoma cruzi, 3.14%; in test [5], -3.7%. Besides, the Percent Effect is 7.02% in [6]; 8.83% in the test filed under Homo sapiens; 0% in test [7]; 2.56% in [8]; -2.19% in [9].
`CCCc1nnsc1C(=O)NCC1CCN(c2ccccn2)CC1`: the Percent Effect in [1] was -0.329%; in [2], 11%; in [3] it was -5.48%; in test [4], 2.44%; in the test on Trypanosoma cruzi, 4.5%; in test [5], 11.8%. Also, the Percent Effect in [6] was 21.3%; in the test listed under Homo sapiens, 25.2%; in [7] it was 5.38%; in test [8], 20%; in [9], -6.53%.
Take `c1ncn(CC2CCCCN2Cc2noc(C3CC3)n2)n1` (stereo unspecified): the Percent Effect in test [1] was -0.132%; in test [2] it was 15.8%; in test [3] it was 0.834%; in test [4], 1.81%; with Trypanosoma cruzi, -1.69%; in test [5], -1.92%. The Percent Effect was 16.4% in test [6]; 6.6% in the test filed under Homo sapiens; 3.43% in [7]; 21.9% in test [8]; -12.9% in test [9].
As to `O=C(CN(Cc1ccccc1)CC1CCOCC1)Nc1nccs1`, the Percent Effect is -4.59% in [1]; 0% in [2]; 0.406% in [3]; 1.15% in [4]; -4.17% in the test on Trypanosoma cruzi; 0.399% in test [5]. Moreover, the Percent Effect in test [6] is 4.2%; in the test listed under Homo sapiens, -3.27%; in test [7], 6.25%; in [8], 11.1%; in [9], -0.498%.
On to `COC(=O)CCNC(=O)C1CC(=O)N(C2CCCC2)C1` (stereo unspecified), for which the Percent Effect in [1] was -4.42%; in test [2], -2.7%; in [3], -0.395%; in test [4] it was -6.64%; with Trypanosoma cruzi it was -0.781%; in test [5] it was -2.08%. Moreover, the Percent Effect in [6] was 5.83%; in the test filed under Homo sapiens, -6.8%; in test [7] it was 1.98%; in test [8], 6.1%; in test [9], -2.5%.
Regarding `Cc1ccc(NS(=O)(=O)c2cc3c(c(C(=O)O)c2)OCCO3)c(F)c1`, the Percent Effect in [1] is -10.1%; in test [2] it was 13.2%; in test [3] it was -8.4%; in test [4] it was 15.9%; in the test on Trypanosoma cruzi, 10.6%; in [5] it was 1.08%. Further, the Percent Effect in [6] is 11.2%; in the test filed under Homo sapiens it was -1.31%; in [7], 2.46%; in test [8], 13.6%; in test [9] it was -9.81%.
With `CC(C)N(CC(N)=O)Cc1csc(COc2ccc(F)cc2)n1`, the Percent Effect in test [1] is -3.17%; in [2], 25.3%; in test [3], -6.77%; in test [4], 1.71%; in the test with Trypanosoma cruzi, 7.65%; in test [5] it was -4.18%. For the same compound, the Percent Effect in test [6] was 8.76%; in the test filed under Homo sapiens, 63.8%; in test [7], 5.42%; in test [8], 24.1%; in test [9], -4.66%.
